The results in this text go back to PubChem BioAssay (Tox21).

Records with an inconclusive call do not appear. Calls of active or inactive are those of the source. The call rests on the fitted dose curve; in most records, active means well fitted inhibition curve with a large enough effect in the repeat runs; inconclusive means weak or mixed curves, or effect the other way; inactive means no such curve, though single readings can be large or run the other way.
On the % scale 0 is the no-effect control and ±100 the full control effect.

Androgen receptor (Homo sapiens), sequence (P10275 whole entry, looked up): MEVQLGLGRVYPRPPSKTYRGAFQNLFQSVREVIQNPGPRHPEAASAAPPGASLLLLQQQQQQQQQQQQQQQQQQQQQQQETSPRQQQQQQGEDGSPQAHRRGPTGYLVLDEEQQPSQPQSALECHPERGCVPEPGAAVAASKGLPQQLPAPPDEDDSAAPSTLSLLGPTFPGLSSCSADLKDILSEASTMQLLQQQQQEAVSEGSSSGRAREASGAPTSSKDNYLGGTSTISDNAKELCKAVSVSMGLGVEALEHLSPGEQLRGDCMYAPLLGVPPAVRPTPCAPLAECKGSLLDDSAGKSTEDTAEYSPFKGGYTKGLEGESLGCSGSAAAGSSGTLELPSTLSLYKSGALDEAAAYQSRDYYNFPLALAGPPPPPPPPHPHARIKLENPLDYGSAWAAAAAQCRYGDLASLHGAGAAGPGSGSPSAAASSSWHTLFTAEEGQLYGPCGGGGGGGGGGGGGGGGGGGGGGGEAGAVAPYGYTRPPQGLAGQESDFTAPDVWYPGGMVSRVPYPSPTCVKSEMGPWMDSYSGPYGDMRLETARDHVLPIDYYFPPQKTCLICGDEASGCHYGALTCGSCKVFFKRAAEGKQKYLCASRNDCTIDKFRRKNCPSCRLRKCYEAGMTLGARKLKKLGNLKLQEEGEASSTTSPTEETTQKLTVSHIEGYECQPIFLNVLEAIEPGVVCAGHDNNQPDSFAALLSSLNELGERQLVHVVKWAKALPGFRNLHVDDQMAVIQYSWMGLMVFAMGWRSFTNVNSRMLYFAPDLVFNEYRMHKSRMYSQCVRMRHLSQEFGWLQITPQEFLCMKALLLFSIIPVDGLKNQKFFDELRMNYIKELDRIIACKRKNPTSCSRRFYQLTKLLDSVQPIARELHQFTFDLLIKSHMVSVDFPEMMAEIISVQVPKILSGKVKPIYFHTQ

The assay deals with Androgen receptor (Homo sapiens) (UniProt P10275). Nature of the assay: qHTS assay to identify small molecule antagonists of the androgen receptor (AR) signaling pathway using the MDA cell line (AID 743042; further: nearly all actives have a fitted effect of over 55% in size). The conditions noted are these: MDA-kb2 AR-luc, MMTV luciferase, R1881 antagonist, 16 h; series mostly up to 70.3 µM. An excerpt:
U.S. Tox21 Program National Center for Advancing Translational Sciences [NCATS] NIH Chemical Genomics Center [NCGC] U.S. Environmental Protection Agency [EPA] National Institutes of Environmental Health Sciences [NIEHS] National Toxicology Program [NTP] U.S. Food and Drug Administration [FDA] Tox21 Assay Overview: Androgen receptor (AR), a nuclear hormone receptor, plays a critical role in AR-dependent prostate cancer and other androgen related diseases. Endocrine disrupting chemicals (EDCs) and their interactions with steroid hormone receptors like AR may cause disruption of normal endocrine function as well as interfere with metabolic homeostasis, reproduction, developmental and behavioral functions. To identify the compounds that inhibit AR signaling, MDA-kb2 AR-luc cell line (from ATCC, deposited by Wilson et al.) was used to screen the Tox21 10K compound library. MDA-kb2 AR-luc cell line is human breast carcinoma cell line that was stably transfected with a luciferase reporter gene under control of the MMTV promoter containing response elements for both androgen receptor (AR) and glucocorticoid receptor (GR).
Tox21 Assay Protocol Summary: MDA-kb2 cells were dispensed at 3,000 cells/4 uL/well of culture medium into white wall/solid-bottom 1536-well plates using a Multidrop Combi (ThermoFisher Scientific, Waltham, MA) dispenser. After the assay plates were incubated at a 37C and 0% CO2 for 5 hr, 23 nL of compounds dissolved in DMSO, positive controls or DMSO only was transferred to the assay plate by a Pintool station (Kalypsys, San Diego, CA), followed by addition of 1 uL of agonist (R1881) in culture medium using a Bioraptr Flying Reagent Dispenser (FRD) workstation (Beckman Coulter, Indianapolis, IN, USA). The plates were incubated at a 37C and 0% CO2 for 16 h. After 15.5 h incubation, 1uL of CellTiter-Fluor reagent (Promega, Madison, WI) was added using a Bioraptr FRD to each plate for measuring cytotoxicity. The fluorescence intensity was quantified on a ViewLux plate reader (PerkinElmer, Shelton, CT) following 30 min incubation at 37C and 0% CO2. For measuring luciferase reporter gene activity, 4 uL of ONE-Glo reagent (Promega) was added to each plate using a Bioraptr FRD and luminescence was quantified on a ViewLux (PerkinElmer) plate reader after 30 min incubation at room temperature.
For orientation: qHTS replaces the single test concentration by a dilution series.
Consider `CCCC(=O)C(CC)Sc1ccoc1C` (centres undefined), for which the compound was called inactive.

Regarding `CSC(=O)c1cccc2nnsc12`, the result was inactive.

As for `CC(CN1CC(=O)NC(=O)C1)N1CC(=O)NC(=O)C1` (centres undefined), the outcome was inactive.

As for `C/C(Cl)=C/CCl`, the compound was classed as inactive.

Turning to `N#Cc1ccccc1C#N`, the result was inactive.

On to `C/C(=N\O)c1ccc(OCC(=O)N2CCCCC2)cc1`, for which the compound was called inactive.

Regarding `CC(C)(C)NCC(O)COc1cccc2c1CCC(=O)N2` (centres undefined), the compound was called inactive.

In the case of `Nc1cc(S(=O)(=O)O)ccc1O`, the compound was called inactive.

As for `Cc1ccc2cccnc2c1`, the call was inactive.

As for `CC(C)CC(O)Cc1ccccc1` (centres undefined), the compound was classed as inactive.

As to `NNC(=O)OCc1ccccc1`, the outcome was inactive.

`CC12CCCC=C1C(=O)OC2=O` (centres undefined): the outcome was inactive.

As for `Cc1ccc(N)nc1`, the call was inactive.

Take `CC(O)C(CO)C(C)O` (centres undefined): the outcome was inactive.

Consider `C[C@@H](CN1CC(=O)NC(=O)C1)N1CC(=O)NC(=O)C1`, for which the call was inactive.

Turning to `C=CCN1CCc2nc(N)sc2CC1`, the call was inactive.

For `CC/C=C\CCOC(=O)c1ccccc1`, the result was inactive.

Turning to `CC(=O)OC1CCC(C(C)(C)C)CC1` (centres undefined), the call was inactive.

For the compound `CCCCCCCCCCCCCCCCN(C)C`, the activity change, negative = inhibition is 19.6% [at 8.47 µM] (inactive).

On to `CCCCCCCCC1CO1` (centres undefined), for which the call was inactive.

Take `CCOC(=O)[C@H](CCc1ccccc1)N[C@H]1CS[C@H](c2cccs2)CN(CC(=O)O)C1=O`: the outcome was inactive.

Regarding `CCc1ncc(C)[nH]1`, the compound was classed as inactive.

On to `O=C(O)CCCCCCCCCC(=O)O`, for which the call was inactive.

As for `COC(C)(C)CC(C)=O`, the outcome was inactive.

`O=C1c2ccccc2C(=O)N1CO`: the result was inactive.

Regarding `COc1cc(OC)cc(OC)c1`, the compound was classed as inactive.

`O=C[C@@H](O)[C@H](O)[C@H](O)CO`: the compound was called inactive.

On to `CC1(C)C(=O)C(C)(C)C1=O`, for which the result was inactive.

`O=C(c1ccccc1)c1cccc(O)c1`: the compound was called inactive.

`N[C@H]1C(O)O[C@H](CO)[C@@H](O)[C@@H]1O` (some centres undefined): the outcome was inactive.

Consider `CN(C)c1cc(NC(=O)CNC(C)(C)C)c(O)c2c1C[C@H]1C[C@H]3[C@H](N(C)C)C(=O)C(C(N)=O)=C(O)[C@@]3(O)C(=O)C1=C2O`, for which the call was inactive.

Take `CC(C)OC(=O)C(C(=O)OC(C)C)=C1SC=CS1`: the call was inactive.

In the case of `C=C(C)C(=O)OCCCC`, the compound was classed as inactive.

Consider `COCc1nnc(-c2ccc[n+]([O-])c2)n1-c1c(Cl)c(Cl)cc2[nH]c(=O)c(=O)[nH]c12`, for which the compound was called inactive.
